ATXN2 expr inh: reduces ATXN2 reporter expression in HEK-293 cells. Potency, µM (top dose mostly 57 µM), hits mostly inhibitors. actives 0.72% (n = 360,000). HEK-293 ATXN2-luciferase reporter, luminescence, 24 h; further: nearly all actives have a fitted effect of over 55% in size
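ATXN2-luciferase reporter cells (luciferase flanked by upstream and downstream ATXN2 gene portions) were treated 24 h at 37 °C with compounds at up to 57 uM. SteadyGlo luminescence gave expression; GF-AFC fluorescence gave viability.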
USP2a inh: blocks human ubiquitin-specific protease USP2a. Potency, µM (highest dose often 38.3 µM), usual class: inhibitors. AID 463254. USP2 core, Ub-CHOP2 coupled fluorogenic reporter, 485/531. O75604. actives 0.01% (n = 330,000)
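Deubiquitinase activity read as fluorescence (485/531 nm) after Ub-CHOP2 cleavage activates the enterokinase reporter on its substrate; USP2 core 10nM, Ub-CHOP2 and substrate 25nM each, 30min compound preincubation then 60min RT; data normalized to NEM, curves fitted.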
IL-1B inflam inh: inhibitors of inflammasome signaling (IL-1 beta secretion); THP-1 LPS/ATP IL-1B secretion, AlphaLISA, 16 h; stronger effect = lower value; activity change, % at 57.5 µM; actives 4.7% (n = 360,000); AID 743279; in the data active means activity change below about -50%; inconclusive means mostly about -30% to -49%
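THP-1 cells pretreated 1 hr with compounds (up to 57.5 uM final), then stimulated with LPS (250 ng/mL final) plus ATP (1.25 mM final); secreted IL-1B measured by AlphaLISA after 16 hr, decreased signal indicating inhibition.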
S2 tox: cell viability loss in ATXN counter-screen | S2 cells (HEK-293 line with an ATXN2-luciferase reporter) viability, CellTiter-Fluor protease fluorescence, 24 h | Potency, µM (titrated, usually from 56.7 µM), hits mostly cytotoxic | actives 0.49% (n = 400,000) | AID 651635; further: nearly all actives have a fitted effect of over 40% in size
USP1-UAF1 inh: inhibitors of human USP1/UAF1 deubiquitinase. AID 743255. actives 0.23% (n = 390,000). Potency, µM (top dose mostly 57.1 µM), most hits filed as inhibitors. O94782. recombinant USP1/UAF1, Ub-Rhodamine cleavage fluorescence; further: nearly all actives have a fitted effect of over 60% in size
Target sequence (O94782 whole entry, looked up): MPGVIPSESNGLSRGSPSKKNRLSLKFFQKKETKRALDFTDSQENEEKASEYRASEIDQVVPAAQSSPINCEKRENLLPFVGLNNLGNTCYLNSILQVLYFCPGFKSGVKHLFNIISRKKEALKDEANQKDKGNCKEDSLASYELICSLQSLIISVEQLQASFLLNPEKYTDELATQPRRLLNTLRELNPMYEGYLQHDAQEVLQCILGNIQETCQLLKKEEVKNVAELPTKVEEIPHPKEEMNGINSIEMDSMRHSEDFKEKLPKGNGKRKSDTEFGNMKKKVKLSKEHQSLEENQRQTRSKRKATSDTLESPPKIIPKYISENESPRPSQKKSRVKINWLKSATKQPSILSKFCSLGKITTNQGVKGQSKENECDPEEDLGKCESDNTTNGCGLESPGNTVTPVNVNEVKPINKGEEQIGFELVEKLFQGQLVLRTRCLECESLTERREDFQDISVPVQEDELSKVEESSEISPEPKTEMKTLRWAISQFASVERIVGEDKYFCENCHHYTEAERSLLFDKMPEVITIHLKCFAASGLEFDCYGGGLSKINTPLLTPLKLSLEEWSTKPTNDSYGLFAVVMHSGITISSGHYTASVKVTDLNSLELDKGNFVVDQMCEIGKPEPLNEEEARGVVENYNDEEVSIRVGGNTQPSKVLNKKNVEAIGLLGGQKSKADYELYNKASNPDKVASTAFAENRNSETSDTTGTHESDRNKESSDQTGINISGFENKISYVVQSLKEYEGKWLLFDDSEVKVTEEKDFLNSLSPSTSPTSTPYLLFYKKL
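High-throughput fluorogenic screen: 1nM USP1/UAF1 complex, Ub-Rho substrate 150nM final, 50mM HEPES pH 7.8 with 0.5mM EDTA, 0.1 mg/ml BSA, 1mM TCEP and 0.01% Tween-20.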
A number is an active result; – = inactive; ? = inconclusive; · = no result shown; [ ] = dose if it differs, or a comment. Compounds with a hit are over-represented: about 4.8% of the library has one in this group of screens. Unless noted, the call rests on the fitted dose curve; in most records, active means well fitted curve in the direction sought with a large enough effect; inconclusive means small, poorly fitted or top-dose-only effect, or another doubt; inactive means no such curve, though single readings can be large; an effect the other way counts as inactive or inconclusive.

SMILES | ATXN2 expr inh | USP2a inh | IL-1B inflam inh | S2 tox | USP1-UAF1 inh
Cc1ccc(-n2cccn2)c(CN2CCCC(C(=O)c3ccc4c(c3)OCO4)C2)c1 (stereo not given) | ? | – | -60 | – | –
Cc1ccc(CN2CCN(CCCn3cnc4c(OCc5ccccc5)ncnc43)CC2)cc1 | ? | · | -54 | ? | –
COc1cccc(NC(=O)CSc2nc3c(oc4ccccc43)c(=O)n2Cc2ccco2)c1 | – | · | · | – | –
Cc1ccc(-c2nnc(N3CCN(C(=O)COc4ccccc4)CC3)c3ccccc23)cc1 | ? | – | -79.4 | – | –
COC(=O)C1C(C(=O)OC)C1(c1ccccc1)c1ccccc1 (stereo not given) | – | – | – | – | –
CCOC(=O)CCC(NC(=O)c1cncc(O)c1)C(=O)OCC (stereo not given) | – | – | – | – | –
Cc1cc(C)cc(C(=O)NC(=S)Nc2ccc(-c3cc4ccccc4oc3=O)cc2)c1 | 6.3µM | – | – | ? | –
CN1CCC2(CC1)N=C(c1ccc(F)cc1)C(=S)N2C(=O)c1ccc(C(C)(C)C)cc1 | 32µM | – | ? | ? | ?
O=c1cc(N2CCCCC2)c(-c2ccccc2)nn1Cc1c(Cl)cccc1Cl | ? | – | -66.9 | ? | –
O=C(CCl)N1c2ccccc2OCC1c1ccccc1 (stereo not given) | – | – | -94 | ? | –
Cc1cc(Nc2cccc(C(F)(F)F)c2)nc2ccc(NC(=O)c3cccc(Cl)c3)cc12 | ? | · | · | – | –
Cc1c(C(=O)NCc2ccc(C#N)cc2)sc(=O)n1Cc1ccccn1 | – | · | – | – | ·
COc1cc(C(=O)N2CCN(S(=O)(=O)c3ccc(C)cc3)CC2)ccc1OCC(=O)N1CCOCC1 | · | · | – | ? | –
C/C(=N\NC(=O)C1CCCN(S(=O)(=O)c2ccccc2)C1)c1ccccn1 (stereo not given) | 8.9µM | – | – | ? | –
CCc1nc(N2CCN(C(=O)CCl)CC2)c2c3c(sc2n1)CC(C)CC3 (stereo not given) | – | – | -96.2 | · | ?
Nc1nc2ccccc2n1CCOc1ccccc1Cl | – | – | -79.9 | ? | –
Cc1ccc2nc(-c3ccc(NC(=S)NC(=O)C(C)C)cc3)sc2c1 | – | – | ? | – | –
Cc1ccc(S(=O)(=O)Nc2ccccc2F)cc1C(=O)OC(C)C(=O)N1CCOCC1 (stereo not given) | – | – | – | – | –
CC(OC(=O)c1ccc(Cl)c(S(N)(=O)=O)c1)C(=O)NCc1ccc2c(c1)OCO2 (stereo not given) | – | – | – | – | –
O=[N+]([O-])c1cc(S(=O)(=O)C(F)(F)F)ccc1Sc1nc2ccccc2[nH]1 | ? | – | -103 | ? | –
Cc1c(C(=O)NCc2ccc(C(C)C)cc2)sc(=O)n1Cc1ccc(S(=O)(=O)N(C)C)cc1 | – | · | – | – | ·
CC(C)(C)c1ccc(C(=O)Nc2ccc(O)c3c(=O)cc(-c4cccc(Cl)c4)oc23)cc1 | – | – | – | – | –
Cc1cccc2cc(C#N)c(NCCCNS(=O)(=O)c3ccc(Cl)cc3)nc12 | · | – | – | – | –
CC1(C(=O)Nc2ccc3c(c2)OCO3)CCN1Cc1ccccc1OC(F)F (stereo not given) | – | · | -67 | ? | ·
COC(=O)C[C@H]1C=C[C@@H](NC(=O)C2CC2)[C@@H](CO)O1 | · | · | – | · | ·
SMILES | ATXN2 expr inh | USP2a inh | IL-1B inflam inh | S2 tox | USP1-UAF1 inh
FC(F)(F)c1nc2ccccc2c2nc3ccccc3n12 | –[11.3 µM] | – | – | – | –
COc1ccc(-n2c(CNC(=O)c3ccccc3C(F)(F)F)nnc2SC)cc1 | · | · | · | – | ·
Cc1ccc(S(=O)(=O)/N=C(\Sc2ccccc2)c2ccccc2)cc1 | 20µM | – | -50 | ? | –
CCOc1ccc(N2CC(c3nc4ccccc4n3CCCOc3ccccc3OC)CC2=O)cc1 (stereo not given) | ? | · | · | 18µM | –
CCC(c1nnnn1Cc1ccco1)N1CCN(c2cc(Cl)ccc2C)CC1 (stereo not given) | – | – | -60.1 | ? | –
CC(C)C[C@@H]1COc2cccc(N3CCN(Cc4ccccc4F)CC3)c2S(=O)(=O)N1 | ? | · | – | ? | ·
CCN1Cc2c(/C=C/c3ccccc3)nc3ccc(OC)cc3c2N(c2cccc(Cl)c2)C1 | · | – | -84 | – | –
Cc1ccc(S(=O)(=O)N/N=C\c2ccc([N+](=O)[O-])o2)cc1 | – | – | -60 | – | –
CC1=CC(C)(C)Nc2ccc(OC(=O)C(Cc3ccccc3)N3C(=O)c4ccccc4C3=O)cc21 (stereo not given) | ? | – | ? | – | –
CCCCNC(=O)C1(C)CCN1C(=O)c1ccccc1Br (stereo not given) | – | · | ? | – | ·
CC1CCc2[nH]c3ccc(C(=O)N(C)CC(=O)Nc4ccccc4Br)cc3c2C1 (stereo not given) | – | – | -74 | – | –
S=C(Nc1ccc(N2CCOCC2)cc1)Nc1ccc2nc(-c3ccco3)c(-c3ccco3)nc2c1 | – | ? | – | – | 25µM
C#CCOCCOCCOCCNc1nc(N2CCN(C(=O)CCCCCCCCCCNC(=O)[C@H](CCCCN)n3cc(CCO)nn3)CC2)nc(N2CCN(C(=O)CCCCCCCCCCNC(=O)[C@H](CCCCN)n3cc(CCO)nn3)CC2)n1 | – | ? | -55 | ? | –
Cc1ccc(CN2CCSc3ccc(C(=O)N4CCN(c5ccc(Cl)cc5)CC4)cc32)cc1 | – | · | · | – | –
COc1cc(-c2nn3c(C4CCCCC4)nnc3s2)cc(OC)c1OC | – | – | -51 | – | –
CC(C)N(C(=S)NCc1ccccc1)c1ccccc1 | – | – | -50.2 | – | –
CCC1C(=O)C(C)(C)C(=O)OC1c1ccc([N+](=O)[O-])cc1 (stereo not given) | – | – | – | – | –
Cc1cc(N/N=C/c2ccccc2O)c2ccccc2n1 | 16µM | – | -63 | ? | –
Cc1cccc2c(N)c3c(nc12)N(C)CC3 | · | – | – | – | –
CCCCC1Cc2[nH]c(=S)[nH]c(=O)c2C(c2ccc(Cl)cc2)O1 (stereo not given) | – | · | – | – | ·
CC[C@H](C=C[C@@H](C)[C@H]1CC[C@H]2[C@@H]3CC=C4C[C@@H](O)CC[C@]4(C)[C@@H]3CC[C@]12C)C(C)C | – | · | · | · | ·
O=c1cc(O)c(Cl)c[nH]1 | – | · | · | – | ·
CCn1c(=O)cc(OCC(=O)N2CCN(c3cccc(Cl)c3)CC2)c2ccccc21 | – | · | · | – | –
Cc1cccc(COCC(Cc2ccccc2)N2CCN(C(=O)c3cc(Cl)cc(Cl)c3)CCC2=O)c1 (stereo not given) | ? | – | -64 | ? | –
O=C(c1ccc(Cl)c(Cl)c1)N1CCC(=O)N(C(COCc2cccc(C(F)(F)F)c2)Cc2ccccc2)CC1 (stereo not given) | ? | – | -86 | ? | –
SMILES | ATXN2 expr inh | USP2a inh | IL-1B inflam inh | S2 tox | USP1-UAF1 inh
Cc1cccc2cc(CN(C(=O)c3ccc(-c4ccc(F)cc4)cc3)C3CC3)c(N3CCC(O)CC3)nc12 | · | · | · | – | ·
Clc1cccc(N/N=C/c2ccc(N3CCOCC3)cc2)c1 | – | – | – | ? | –
O=C(Nc1ccncc1)Nc1cccc(C(F)(F)F)c1 | – | – | – | – | –
CCOc1ccc(/C=C/C(=O)c2ccccc2)cc1OC | – | – | -102.6 | ? | –
O=C(Nc1ccc(Nc2ccccc2)cc1)Nc1ccccc1Cl | – | – | ? | – | –
CN(C)CCCNS(=O)(=O)c1ccc(N2CCN(Cc3ccc4c(c3)OCO4)CC2)c([N+](=O)[O-])c1 | ? | – | -70 | – | –
O=C(COC(=O)/C=C/C(=O)OCC(=O)NC12CC3CC(CC(C3)C1)C2)NC12CC3CC(CC(C3)C1)C2 | ? | – | -93 | · | –
O=C(CNC(=S)N(Cc1ccccc1)Cc1cccs1)NCc1ccc(F)cc1 | – | – | -71 | – | –
Fc1ccc(Nc2nc3nonc3nc2Nc2cccc(C(F)(F)F)c2)cc1 | · | · | · | · | –
